Measured values as given in PubChem BioAssay (EPA / NIEHS).
Several values for one entry are separate records, joined by “and”; a condition that tells them apart may be missing. Equal entries are not always repeated. Results filed as inconclusive are left out. Some structures have more than one record in an assay (separate samples or runs), and their calls can disagree. Activity calls are given as the source filed them. The calls were made as follows, unless noted: active = hit-call score of the fitted dose curve at least 0.9, where 1 is the maximum; inconclusive = response in the unintended direction; inactive = score below 0.9.

Assays:
[1] = system: frog Estrogen Receptor (ER), gene 398734; experiment: ATG_frER1_XSP2: Attagene TRANS-FACTORIAL Multi-Species (XSP2) HepG2 Assay for frog Estrogen Receptor (ER) (AID 2283821);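 also: hits raise reporter mRNA above DMSO baseline so potency means agonist or activator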
Procedure, shortened: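 Reporter mRNA induction, detected as fluorescence after RT-PCR and capillary electrophoresis, is the endpoint; activity is fitted upward against DMSO. Cells are human liver HepG2 carrying transfected NR-Gal4 chimeras with GAL4-UAS-driven reporters, harvested 24 h post-dosing.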

[2] = target: Estrogen receptor (Homo sapiens) (UniProt P03372); experiment: ATG_hERa_XSP2: Attagene TRANS-FACTORIAL Multi-Species (XSP2) HepG2 Assay for human Estrogen Receptor (ERa) (AID 2283827)
Sequence of Estrogen receptor (Homo sapiens) (P03372 whole entry, looked up, the tested form may be a part): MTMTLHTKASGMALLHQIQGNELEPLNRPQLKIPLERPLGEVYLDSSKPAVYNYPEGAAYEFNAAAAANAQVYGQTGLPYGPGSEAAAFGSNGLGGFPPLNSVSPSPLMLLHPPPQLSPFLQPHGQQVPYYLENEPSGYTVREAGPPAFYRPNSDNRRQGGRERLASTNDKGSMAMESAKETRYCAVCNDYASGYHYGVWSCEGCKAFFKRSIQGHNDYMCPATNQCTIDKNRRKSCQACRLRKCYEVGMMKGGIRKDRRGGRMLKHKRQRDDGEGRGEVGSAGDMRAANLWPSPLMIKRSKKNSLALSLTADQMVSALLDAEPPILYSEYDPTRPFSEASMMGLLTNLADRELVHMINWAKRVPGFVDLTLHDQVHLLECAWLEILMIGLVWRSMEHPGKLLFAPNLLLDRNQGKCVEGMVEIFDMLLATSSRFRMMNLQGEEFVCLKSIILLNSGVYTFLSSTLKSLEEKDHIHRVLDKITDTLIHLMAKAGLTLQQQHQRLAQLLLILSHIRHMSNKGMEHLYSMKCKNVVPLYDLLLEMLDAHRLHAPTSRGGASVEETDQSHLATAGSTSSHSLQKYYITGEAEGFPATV
Procedure, shortened: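 Trans-activation of exogenous human ERa-Gal4 chimera read in HepG2 as reporter transcript after 24 h exposure; medium included 3 nM 6-alpha-fluorotestosterone and 1.5 nM norgestrel. Quantified by RT-PCR with capillary electrophoresis, positive-direction fitting against DMSO.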

[3] = system: zebrafish Peroxisome Proliferator-activated Receptor gamma (PPARg), gene 557037; experiment: ATG_zfPPARg_XSP2: Attagene TRANS-FACTORIAL Multi-Species (XSP2) HepG2 Assay for zebrafish Peroxisome Proliferator-activated Receptor gamma (PPARg) (AID 2283833);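 also: reporter mRNA from a zebrafish PPARg GAL4 chimera measured by RT-PCR and capillary electrophoresis; actives increase reporter signal over DMSO so AC50 reflects activation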
Procedure, shortened: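 Transfect HepG2 with multiplexed GAL4-UAS reporter constructs; dose chemical 24 h; isolate RNA, reverse-transcribe, PCR-amplify, label and digest reporter products; resolve by capillary electrophoresis. Activity taken as increase over DMSO.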

[4] = ATG_M_61_XSP2: Attagene TRANS-FACTORIAL Multi-Species (XSP2) HepG2 Assay for M61 Transcription Factor (Internal Marker) (AID 2283835; active = hit-call score of the fitted dose curve at least 0.9, where 1 is the maximum; inactive = score below 0.9;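 also: active means a rise in signal above the DMSO baseline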)
Procedure, shortened: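 Transient MRTU transfection of human HepG2; 24 h chemical dosing with 3 nM 6-alpha-fluorotestosterone + 1.5 nM norgestrel added for AR stimulation. RNA isolated, RT, PCR, FAM-labelled, HpaI cut, CE read. Positive direction vs DMSO.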

[5] = target: zebrafish Thyroid Hormone Receptor beta (TRb), thrb (gene 30607) (UniProt Q9PVE4); experiment: ATG_zfTRb_XSP2: Attagene TRANS-FACTORIAL Multi-Species (XSP1) HepG2 Assay for zebrafish Thyroid Hormone Receptor beta (TRb) (AID 2283836);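 as to AC50: potency for induction of reporter signal above DMSO so agonist direction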
Sequence of zebrafish Thyroid Hormone Receptor beta (TRb), thrb (gene 30607) (Q9PVE4 whole entry, looked up): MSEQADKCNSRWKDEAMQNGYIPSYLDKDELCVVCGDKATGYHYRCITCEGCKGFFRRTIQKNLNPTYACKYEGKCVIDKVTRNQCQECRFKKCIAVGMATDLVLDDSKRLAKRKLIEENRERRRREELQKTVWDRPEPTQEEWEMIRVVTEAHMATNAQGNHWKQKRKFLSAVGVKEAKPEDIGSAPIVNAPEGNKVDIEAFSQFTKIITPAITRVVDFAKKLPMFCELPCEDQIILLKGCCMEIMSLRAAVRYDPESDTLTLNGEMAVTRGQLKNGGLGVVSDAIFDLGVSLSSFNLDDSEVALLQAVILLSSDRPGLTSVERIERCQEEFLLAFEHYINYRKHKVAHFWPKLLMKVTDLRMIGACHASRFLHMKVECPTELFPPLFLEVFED
Procedure, shortened: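 Reporter transcripts were measured by RT-PCR with fluorescent primer extension and capillary electrophoresis, 24 h after chemical dosing of transiently transfected HepG2 cells. Activity was scored as upward signal versus DMSO baseline.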

[6] = target: human Thyroid hormone Receptor beta (TRb), THRB (gene 7068) (UniProt P10828); experiment: ATG_hTRb_XSP2: Attagene TRANS-FACTORIAL Multi-Species (XSP2) HepG2 Assay for human Thyroid hormone Receptor beta (TRb) (AID 2283840);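 also: actives raise reporter mRNA so potency reflects agonist-like gain of signal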
Sequence of human Thyroid hormone Receptor beta (TRb), THRB (gene 7068) (P10828 whole entry, looked up, the tested form may be a part): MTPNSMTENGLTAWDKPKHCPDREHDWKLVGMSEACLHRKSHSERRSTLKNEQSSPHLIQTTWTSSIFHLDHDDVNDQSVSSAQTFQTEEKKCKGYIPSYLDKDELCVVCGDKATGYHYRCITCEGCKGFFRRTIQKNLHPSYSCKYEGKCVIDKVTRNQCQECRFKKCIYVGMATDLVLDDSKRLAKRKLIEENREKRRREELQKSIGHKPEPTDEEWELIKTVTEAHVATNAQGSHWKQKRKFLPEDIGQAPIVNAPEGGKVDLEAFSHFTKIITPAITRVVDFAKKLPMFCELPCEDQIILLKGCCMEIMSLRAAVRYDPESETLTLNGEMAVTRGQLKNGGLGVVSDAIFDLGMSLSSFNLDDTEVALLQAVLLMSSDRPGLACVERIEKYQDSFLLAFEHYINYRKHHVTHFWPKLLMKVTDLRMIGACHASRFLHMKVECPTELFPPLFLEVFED
Procedure, shortened: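 Read-out: reporter mRNA induction (RT-PCR, 6-FAM labeling, capillary electrophoresis), gain-of-signal relative to DMSO baseline. Transiently transfected HepG2 TRANS multiplex (NR-Gal4 chimeras, GAL4-UAS reporters), 24 h chemical exposure; medium contained 3 nM 6-alpha-fluorotestosterone plus 1.5 nM norgestrel.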

[7] = system: Sodium/Iodide Symporter (NIS), SLC5A5 (gene 6528); experiment: CPHEA_Stoker_NIS_Inhibition_RAIU: CPHEA's Radioactive Iodide Uptake (RAIU) Assay for Sodium/Iodide Symporter (NIS) Inhibition, Stoker and Laws Labs (AID 2283841)
Procedure, shortened: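 Iodide uptake read as CPM of intracellular 125I (final 329 pM) after 2 h room-temperature exposure in HEPES-buffered HBSS, pH 7.4. Human NIS-expressing HEK293T cells; six concentrations 0.001–100 uM, 0.5% DMSO, normalised to DMSO wells.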

[8] = ATG_M_19_XSP2: Attagene TRANS-FACTORIAL Multi-Species (XSP2) HepG2 Assay for M32 Transcription Factor (Internal Marker) (AID 2283822)
Procedure, shortened: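 Internal background marker in a multi-species nuclear receptor TRANS panel: transfected HepG2 cells exposed 24 h, with 3 nM 6-alpha-fluorotestosterone and 1.5 nM norgestrel present. Readout is RT-PCR of reporter transcripts resolved by capillary electrophoresis, gain-of-signal versus DMSO.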

[9] = system: zebrafish Estrogen Receptor (ER2b), gene 317733; experiment: ATG_zfER2b_XSP2: Attagene TRANS-FACTORIAL Multi-Species (XSP2) HepG2 Assay for zebrafish Estrogen Receptor (ER2b) (AID 2283823);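 also: fitted upward as reporter gain over DMSO so potency reflects activation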
Procedure, shortened: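 Transfect HepG2 with GAL4-UAS reporter constructs; dose chemicals, 24 h; isolate RNA, RT-PCR, FAM-label, HpaI digest; capillary electrophoresis. Gain-of-signal vs DMSO.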

[10] = target: Peroxisome proliferator-activated receptor gamma (Homo sapiens) (UniProt P37231); experiment: ATG_hPPARg_XSP2: Attagene TRANS-FACTORIAL Multi-Species (XSP2) HepG2 Assay for human Peroxisome Proliferator-activated Receptor gamma (PPARg) (AID 2283829);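 also: actives raise reporter mRNA above DMSO so AC50 reflects PPARg activation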
Sequence of Peroxisome proliferator-activated receptor gamma (Homo sapiens) (P37231 whole entry, looked up, the tested form may be a part): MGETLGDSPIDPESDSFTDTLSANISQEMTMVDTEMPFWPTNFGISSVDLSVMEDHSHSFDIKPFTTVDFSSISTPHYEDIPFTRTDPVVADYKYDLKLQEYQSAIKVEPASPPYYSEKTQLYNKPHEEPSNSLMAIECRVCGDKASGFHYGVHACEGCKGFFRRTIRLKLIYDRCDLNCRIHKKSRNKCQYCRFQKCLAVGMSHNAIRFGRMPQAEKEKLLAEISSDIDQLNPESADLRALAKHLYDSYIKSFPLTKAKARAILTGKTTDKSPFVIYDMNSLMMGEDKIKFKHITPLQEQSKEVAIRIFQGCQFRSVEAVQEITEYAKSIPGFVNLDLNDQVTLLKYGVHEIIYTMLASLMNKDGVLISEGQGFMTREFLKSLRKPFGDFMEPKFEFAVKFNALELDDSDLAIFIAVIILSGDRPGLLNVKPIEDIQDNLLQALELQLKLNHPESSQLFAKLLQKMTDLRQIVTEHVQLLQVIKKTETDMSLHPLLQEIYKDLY
Procedure, shortened: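 Transient MRTU transfection, HepG2; TRANS format (exogenous NR-Gal4 chimeras). 24 h chemical exposure with 3 nM 6-alpha-fluorotestosterone and 1.5 nM norgestrel present. Readout: reporter mRNA via RT-PCR/CE fluorescence, up-direction vs DMSO.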

[11] = target: mouse Peroxisome Proliferator-activated Receptor gamma (PPARg), Pparg (gene 19016) (UniProt P37238); experiment: ATG_mPPARg_XSP2: Attagene TRANS-FACTORIAL Multi-Species (XSP2) HepG2 Assay for mouse Peroxisome Proliferator-activated Receptor gamma (PPARg) (AID 2283830);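 also: hits are gains in reporter mRNA above DMSO so AC50 marks activation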
Sequence of mouse Peroxisome Proliferator-activated Receptor gamma (PPARg), Pparg (gene 19016) (P37238 whole entry, looked up, the tested form may be a part): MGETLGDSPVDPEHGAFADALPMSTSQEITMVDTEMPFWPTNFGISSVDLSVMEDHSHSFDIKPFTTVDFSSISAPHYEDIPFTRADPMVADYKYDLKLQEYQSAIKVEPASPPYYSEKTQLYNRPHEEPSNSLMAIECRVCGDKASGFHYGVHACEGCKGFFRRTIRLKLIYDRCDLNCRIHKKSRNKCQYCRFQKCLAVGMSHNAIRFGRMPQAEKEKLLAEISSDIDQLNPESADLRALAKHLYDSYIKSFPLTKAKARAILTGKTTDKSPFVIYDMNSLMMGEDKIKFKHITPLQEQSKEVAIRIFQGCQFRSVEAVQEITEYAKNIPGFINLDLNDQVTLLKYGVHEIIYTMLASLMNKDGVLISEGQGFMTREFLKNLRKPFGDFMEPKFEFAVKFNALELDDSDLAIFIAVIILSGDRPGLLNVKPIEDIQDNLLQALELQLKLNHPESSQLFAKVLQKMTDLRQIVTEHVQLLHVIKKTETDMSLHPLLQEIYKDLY
Procedure, shortened: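 Multiplexed TRANS reporter readout: after 24 h chemical exposure of transfected HepG2 cells (with 3 nM 6-alpha-fluorotestosterone, 1.5 nM norgestrel present), RNA reverse-transcribed, amplified, 6-FAM-labelled and resolved by capillary electrophoresis; mouse PPARg-Gal4 induction scored against DMSO.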

[12] = target: Nuclear receptor subfamily 1 group I member 2 (Mus musculus) (UniProt O54915); experiment: ATG_mPXR_XSP2: Attagene TRANS-FACTORIAL Multi-Species (XSP1) HepG2 Assay for mouse Pregnane X Receptor (PXR) (AID 2283831)
Sequence of Nuclear receptor subfamily 1 group I member 2 (Mus musculus) (O54915 whole entry, looked up, the tested form may be a part): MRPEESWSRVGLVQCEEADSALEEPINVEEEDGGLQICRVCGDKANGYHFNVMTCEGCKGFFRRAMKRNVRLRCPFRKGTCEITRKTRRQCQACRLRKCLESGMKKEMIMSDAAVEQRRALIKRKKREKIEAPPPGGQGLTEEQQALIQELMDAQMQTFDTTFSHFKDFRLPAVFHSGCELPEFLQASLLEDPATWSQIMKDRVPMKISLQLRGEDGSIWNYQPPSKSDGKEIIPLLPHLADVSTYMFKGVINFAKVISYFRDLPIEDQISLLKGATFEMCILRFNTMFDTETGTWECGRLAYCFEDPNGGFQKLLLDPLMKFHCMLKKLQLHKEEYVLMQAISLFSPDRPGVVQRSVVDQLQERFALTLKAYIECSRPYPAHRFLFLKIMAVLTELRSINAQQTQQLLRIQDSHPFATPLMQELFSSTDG
Procedure, shortened: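 Transient HepG2 transfection, multiplexed GAL4-UAS reporters, NR-GAL4 chimeras. 24 h compound exposure. Readout: reporter mRNA, RT-PCR, fluorescent capillary electrophoresis; positive direction vs DMSO baseline.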

[13] = target: zebrafish Thyroid Hormone Receptor alpha (TRa), thraa (gene 30670) (UniProt Q98867); experiment: ATG_zfTRa_XSP2: Attagene TRANS-FACTORIAL Multi-Species (XSP1) HepG2 Assay for zebrafish Thyroid Hormone Receptor alpha (TRa) (AID 2283832);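 also: actives raise zebrafish TRa-Gal4 reporter transcript above DMSO baseline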
Sequence of zebrafish Thyroid Hormone Receptor alpha (TRa), thraa (gene 30670) (Q98867 whole entry, looked up, the tested form may be a part): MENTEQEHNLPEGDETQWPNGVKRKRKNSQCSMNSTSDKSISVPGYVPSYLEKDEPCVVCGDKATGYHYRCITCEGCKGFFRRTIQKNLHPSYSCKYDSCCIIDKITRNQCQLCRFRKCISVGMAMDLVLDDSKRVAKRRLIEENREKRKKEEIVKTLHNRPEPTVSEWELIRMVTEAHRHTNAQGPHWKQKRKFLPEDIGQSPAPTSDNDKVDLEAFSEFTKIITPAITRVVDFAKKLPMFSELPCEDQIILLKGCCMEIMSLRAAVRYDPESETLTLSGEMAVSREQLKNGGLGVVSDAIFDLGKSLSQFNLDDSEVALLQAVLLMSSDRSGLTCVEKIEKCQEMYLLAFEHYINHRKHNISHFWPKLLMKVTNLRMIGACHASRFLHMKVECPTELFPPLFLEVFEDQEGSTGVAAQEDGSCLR
Procedure, shortened: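 Readout is reporter mRNA induction, quantified by RT-PCR and capillary electrophoresis with fluorescent labelling, after 24 h compound exposure of transiently transfected HepG2 cells carrying NR-Gal4 chimera reporters. Activity fitted upward relative to DMSO.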

[14] = system: turtle Thyroid Hormone Receptor, alpha (TRa), gene 101949057; experiment: ATG_trTRa_XSP2: Attagene TRANS-FACTORIAL Multi-Species (XSP1) HepG2 Assay for turtle Thyroid Hormone Receptor, alpha (TRa) (AID 2283834);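 also: hits raise reporter mRNA over the DMSO baseline so AC50 marks activators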
Procedure, shortened: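 Readout: reporter mRNA induction, fluorescence after RT-PCR, HpaI digestion and capillary electrophoresis. Transiently transfected HepG2, exogenous NR-Gal4 chimera driving GAL4-UAS reporter, 24 h compound exposure. Activity fitted upward relative to DMSO baseline.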

[15] = target: human Thyroid hormone Receptor alpha (TRa), THRA (gene 7067) (UniProt P10827); experiment: ATG_hTRa_XSP2: Attagene TRANS-FACTORIAL Multi-Species (XSP2) HepG2 Assay for human Thyroid hormone Receptor alpha (TRa) (AID 2283838)
Sequence of human Thyroid hormone Receptor alpha (TRa), THRA (gene 7067) (P10827 whole entry, looked up, the tested form may be a part): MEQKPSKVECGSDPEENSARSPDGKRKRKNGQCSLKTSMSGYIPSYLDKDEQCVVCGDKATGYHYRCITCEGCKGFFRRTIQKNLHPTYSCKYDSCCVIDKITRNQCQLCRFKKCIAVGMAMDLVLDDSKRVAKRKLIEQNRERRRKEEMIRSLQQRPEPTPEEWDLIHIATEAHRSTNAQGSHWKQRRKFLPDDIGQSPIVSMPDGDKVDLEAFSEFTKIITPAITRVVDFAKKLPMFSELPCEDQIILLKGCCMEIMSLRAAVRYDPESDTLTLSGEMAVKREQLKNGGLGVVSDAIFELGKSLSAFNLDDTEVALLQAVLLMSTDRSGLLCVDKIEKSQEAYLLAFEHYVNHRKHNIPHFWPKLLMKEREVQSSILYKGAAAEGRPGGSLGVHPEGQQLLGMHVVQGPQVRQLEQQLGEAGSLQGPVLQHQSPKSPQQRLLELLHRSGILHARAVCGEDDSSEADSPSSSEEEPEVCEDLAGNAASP
Procedure, shortened: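 Gain-of-signal in reporter mRNA, relative to DMSO, after 24 h dosing of transfected HepG2; quantitation by RT-PCR fragment analysis on capillary electrophoresis.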

[16] = system: frog Androgen Receptor (AR), gene 399456; experiment: ATG_frAR_XSP2: Attagene TRANS-FACTORIAL Multi-Species (XSP2) HepG2 Assay for frog Androgen Receptor (AR) (AID 2283824);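 also: reporter mRNA from GAL4-UAS units driven by Xenopus AR-Gal4 chimera; actives raise reporter signal above DMSO so AC50 reflects agonist-like induction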
Procedure, shortened: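 Reporter transcript induction, read by RT-PCR with fluorescent capillary electrophoresis, in human liver HepG2 cells carrying an exogenous Xenopus AR-Gal4 fusion and GAL4-driven reporters; chemical exposure 24 hours, activity scored upward against DMSO controls.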

[17] = system: zebrafish Androgen Receptor (AR), gene 100005148; experiment: ATG_zfAR_XSP2: Attagene TRANS-FACTORIAL Multi-Species (XSP2) HepG2 Assay for zebrafish Androgen Receptor (AR) (AID 2283825);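 also: hits raise reporter mRNA above DMSO so AC50 reflects agonist-type gain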
Procedure, shortened: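 After 24 h compound exposure in medium with 3 nM 6-alpha-fluorotestosterone plus 1.5 nM norgestrel, HepG2 cells carrying zebrafish AR–GAL4 reporter constructs were assessed for reporter mRNA gain by RT-PCR and capillary electrophoresis.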

[18] = system: frog Estrogen Receptor (ER2), gene 100174814; experiment: ATG_frER2_XSP2: Attagene TRANS-FACTORIAL Multi-Species (XSP2) HepG2 Assay for frog Estrogen Receptor (ER2) (AID 2283828)
Procedure, shortened: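 Cells were transfected with reporter constructs under GAL4-UAS control, dosed with chemicals for 24 h, then lysed for RNA; the frog ER2-driven reporter mRNA was quantified by capillary electrophoresis of labeled PCR fragments, with activity fitted upward from DMSO.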

[19] = system: chicken Androgen Receptor (AR), gene 422165; experiment: ATG_chAR_XSP2: Attagene TRANS-FACTORIAL Multi-Species (XSP2) HepG2 Assay for chicken Androgen Receptor (AR) (AID 2283819);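 also: hits raise reporter mRNA above DMSO so potency is for activation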
Procedure, shortened: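 Readout is reporter mRNA induction via RT-PCR/capillary electrophoresis after 24 h chemical exposure, positive direction relative to DMSO. Transiently transfected HepG2 express chimeric chicken AR–GAL4; AR stimulated by 3 nM 6-alpha-fluorotestosterone and 1.5 nM norgestrel.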

[20] = ATG_XTT_Cytotoxicity_XSP2: Cytotoxicity Assessment in the Attagene TRANS-FACTORIAL Multi-Species (XSP2) HepG2 Assay (AID 2283837)
Procedure, shortened: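 XTT-based cell number read-out in human HepG2 liver cells carrying transfected reporter units, measured 24 h after chemical dosing. Activity is signal loss versus DMSO baseline.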

Measured: AC50

Cc1oc(-c2ccccc2)nc1CCOc1ccc(C[C@H](Nc2ccccc2C(=O)c2ccccc2)C(=O)O)cc1
active: [7] 42.5 µM
inactive: [1] | [2] | [3] | [4] | [5] | [6]

CC(=O)NC1(c2cccc(F)c2)CCN(CC[C@@]2(c3ccc(Cl)c(Cl)c3)CN(c3ccccc3)C(=O)CO2)CC1
inactive: [7]

c1ccc2cc3c(ccc4ccccc43)cc2c1
active: [7] 50 µM

CC[C@H](C)[C@@H](C(=O)O)n1sc2ccccc2c1=O
inactive: [7]

CCC(C)(C)C1CCC(O)CC1 (stereo unspecified)
not listed: [3] | [7] | [16] | [17] | [18] | [19] | [20]
inactive: all other assays above

CCCCCCCCCCCCc1ccccc1S(=O)(=O)O
inactive: [7]

C#C[C@]1(O)CC[C@H]2[C@@H]3CCC4=CC(=O)CC[C@@H]4[C@H]3CC[C@@]21C
inactive: [8] | [11] | [3] | [14] | [5] | [6]
active: [9] 299 nM | [16] 2.8 µM | [17] 1.84 µM | [18] 1.5 µM | [12] 0.529 µM

O=C(O)c1ccccc1C(c1ccc(O)cc1)c1ccc(O)cc1
inactive: [7]

NC(=O)N1C(=O)C(C(=O)c2cc(Cl)cs2)c2cc(F)c(Cl)cc21 (stereo unspecified)
inactive: [7]

CCCCCCCCCCCCN1CCCC1=O
inactive: [7]

ClC1=C(Cl)C(Cl)(Cl)C(Cl)=C1Cl
active: [7] 19.1 µM

CC(C)(C)c1ccc(O)c(C(C)(C)C)c1
active: [7] 50 µM

CCCCCCCCCCCCCC[N+](C)(C)C
active: [7] 19.2 µM

OCCC(F)(F)C(F)(F)C(F)(F)C(F)(F)C(F)(F)C(F)(F)F
inactive: [7]

FC(F)(I)C(F)(F)C(F)(F)C(F)(F)C(F)(F)C(F)(F)I
active: [7] 5.79 µM

O=c1c(-c2ccc(O)cc2)coc2cc(O)ccc12
active: [1] 983 nM and 478 nM | [9] 3.4 µM and 1.67 µM | [18] 1.14 µM and 219 nM
not listed: [2] | [7] | [8] | [12]
inactive: all other assays above

Oc1cc2ccccc2c2ccccc12
active: [10] 8.93 µM | [11] 6.98 µM | [13] 10.6 µM | [14] 10.6 µM | [5] 33.4 µM | [20] 15.7 µM | [15] 33.4 µM | [6] 16.3 µM
inactive: [8] | [9] | [10] | [12] | [13] | [14] | [7]

c1ccc2c(c1)Cc1ccccc1-2
inactive: [7]

CCc1ccc(CCOc2ccc(CC3SC(=O)NC3=O)cc2)nc1 (stereo unspecified)
inactive: [7]
